Laboratory results published in PubChem BioAssay (NCI).
Compounds without any hit were thinned out: in the full panel of roughly 83,000, 20% have a hit.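 Compound tested at a single concentration for 48 hours in 96-well plates; a percent growth value below 10 was scored as active.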 Unmarked numbers belong to inactive results. Active and inactive are the calls of the source.

Test system: HL-60(TB) leukemia
Test: NCI-60 one-dose screen, 48 h (100 = growth as untreated, 0 = no growth, -100 = all killed)
Conditions: 10 µM unless noted
Experimental: Growth inhibition of the HL-60(TB) human tumor cell line is measured as a screen for anti-cancer activity. Cells are grown in 96 well plates and exposed to the test compound for 48 hours. Compounds are tested at a single concentration, which is 10^-5 M for most compounds. The reported endpoint is percent growth (GI% or GIPRCNT), where numbers from 0 - 100% represent growth inhibition, and numbers from -100% - 0 represent cell death. For example, a value of 40 represents 60% growth inhibition. A value of 0 means no net growth occurred over the course of the experiment. A value of -40 indicates 40% of cells at the beginning of the experiment died by the end of the experiment. A value of -100 means all cells are dead at the end of the experiment.
NCI-60 Human Tumor Cell Lines Screen was performed using the standard one-dose NCI protocol, which is described in more detail at https://dtp.cancer.gov/discovery_development/nci-60/default.htm.
Compounds with GIPRCNT values below 10 were considered active. Activity score was based on GIPRCNT using the following formula: […]
Score is 0 for GIPRCNT values of 100 or above, 50 for GIPRCNT values of 0, and 100 for GIPRCNT values of -100.

Row | SMILES | growth
1 | Oc1c(O)c(Cl)c(Cl)c(Cl)c1Cl | 24.9%
2 | COC(=O)CC12CC(NC(=O)c3csc([C@@H](C[C@H](C(C)C)N(C)C(=O)[C@@H](NC(=O)[C@H]4CCCCN4C)C(C)C)OC(C)=O)n3)(C1)C2 | -29.6% (active)
3 | CC[C@H](C)[C@H](NC(=O)N[C@@H](C)c1ccccc1)C(=O)N(C)[C@H](C[C@@H](OC(C)=O)c1nc(C(=O)N[C@@H](Cc2ccccc2)C[C@H](C)C(=O)OC)cs1)C(C)C | -16.9% (active)
4 | CC(C)=CCC[C@H](C(=O)O)[C@@H]1CC[C@]2(C)C3=C(CC[C@@]12C)[C@@]1(C)CC[C@H](O)C(C)(C)[C@@H]1CC3 | 85.1%
5 | CC(C)COC(C[N+](=O)[O-])C(Cl)(Cl)Cl (stereo not given) | 93%
6 | O=C(CN1CCN(C(=O)c2ccco2)CC1)Nc1ccc(Cl)cc1C(=O)c1ccccc1Cl | 49.4%
7 | O=C(CCCCCCC(=O)Nc1ccc(N(CCCl)CCCl)cc1)NO | 18.4%
8 | CCC(C)(C)[C@H](NC(=O)[C@H]1CCCCN1C)C(=O)N(C)[C@H](C[C@@H](OC(C)=O)c1nc(C(=O)N[C@@H](Cc2ccccc2)C[C@H](C)C(=O)O)cs1)C(C)C | -8.72% (active)
9 | CC(C)(C)C(=O)OCOP(=O)(NCc1ccccc1)C1CCCN(O)C1=O (stereo not given) | 52.2%
10 | NC(=S)c1cn(C2OC(CO)C(O)C2O)c2ncnc(N)c12 (stereo not given) | -72.9% (active)
11 | CCOP(=O)(NC[C@H]1O[C@](O)(CO)[C@@H](O)[C@@H]1O)OCC | 101%
12 | COC(=O)[C@@H](C)C[C@H](Cc1ccccc1)NC(=O)c1nc([C@@H](C[C@H](C(C)C)N(C)C(=O)[C@@H](NC(=O)[C@H]2CCCCN2C)C(C)C)OC(C)=O)sc1C(C)C | -45.5% (active)
13 | N/C(=N/N=C/c1ccncc1)N[N+](=O)[O-] | 109%
14 | CCOP1(=O)CC(C)=C(Cl)C(P(=O)(OCC)OCC)C1 (stereo not given) | 107%
15 | Fc1ccc2c(c1)c(-c1nc(-c3c[nH]c4ncccc34)cs1)cn2CCN1CCOCC1 | 48.1%
16 | NC1CC2CCCCC2CC1(O)c1ccccc1 (stereo not given) | 91.1%
17 | CC(C)[C@@H]1NC(=O)[C@]2(C)CSC(=N2)c2csc(n2)CNC(=O)C[C@@H](/C=C/CCS)OC1=O | 8.48% (active)
18 | CCN(CCO)C(Cc1ccccc1)c1ccccc1 (stereo not given) | 111%
19 | Nc1nnnc2nc[nH]c12 | -4.59% (active)
20 | N/C(=N\N=C\c1ccc(-c2ccccc2)cc1)N[N+](=O)[O-] | -16.2% (active)

Row | SMILES | growth
21 | CCn1c2ccccc2c2cc(C(=O)c3cccc4c3CCCN4)ccc21 | 110%
22 | Cc1ccccc1NC(=NCCCN1CC1)Nc1ccccc1C | 95.9%
23 | COC(=O)[C@@]1(O)C[C@H]2O[C@]1(C)n1c3ccccc3c3c4c(c5c6ccccc6n2c5c31)C(=O)NC4 | -44.5% (active)
24 | COc1cc(C=Nc2cccc(C(=O)O)c2)ccc1N(CCCl)CCCl | 110%
25 | CC1(C)N=C(N)N=C(N)N1c1ccc(CCCCc2ccc(Cl)c(S(=O)(=O)F)c2)c(Cl)c1 | -43.9% (active)
26 | CCOc1ccc(/C=C/[N+](=O)[O-])cc1 | 105%
27 | COc1ccc(/C=C\c2cc(OC)c(OC)c(OC)c2)c(NS(=O)(=O)c2ccc(F)cc2)c1O | 10.1%
28 | O=C(O)CNC(=O)C(Cl)(Cl)Cl | 80.8%
29 | C/C(=C\c1cc(C(F)(F)F)nn1CCNC(=O)OC(C)(C)C)[C@@H]1C[C@@H]2O[C@]2(C)CCC[C@H](C)[C@H](O)[C@@H](C)C(=O)C(C)(C)[C@@H](O)CC(=O)O1 | 14.1%
30 | O=C(Nc1ccc(Cl)cc1)Nc1nccs1 | -18.6% (active)
31 | COC(=O)[C@H](Cc1c[nH]c2ccccc12)NC(=O)[C@@H](OC)[C@@H]1Cc2cc3cc(OC4CC(OC5CC(O)C(O)C(C)O5)C(O)C(C)O4)c(C)c(O)c3c(O)c2C(=O)[C@H]1OC1CC(OC2CC(OC3CC(C)(O)C(O)C(C)O3)C(O)C(C)O2)C(O)C(C)O1 (stereo not given in full) | -8.66% (active)
32 | Clc1cccc(Cl)c1Cl | 99.6%
33 | O=C(CC1(O)C(=O)N(Cc2ccccc2)c2ccc(Br)cc21)c1ccc(C(=O)NCC2CCC3(CC2)OOC2(CCCCC2)OO3)cc1 (stereo not given) | -57.3% (active)
34 | Cn1cc(-c2csc(-c3cn(CCN4CCOCC4)c4ccc(F)cc34)n2)c2cccnc21 | 1.01% (active)
35 | COC(=O)CC[C@H](Cc1ccccc1)NC(=O)c1csc([C@@H](C[C@H](C(C)C)N(C)C(=O)[C@@H](NC(=O)[C@H]2CCCCN2C)C(C)C)OC(C)=O)n1 | 4.63% (active)
36 | COc1ccc(C(=O)c2cc(OC)c(OC)c(OC)c2)cc1OC(C)=O | -37.1% (active)
37 | CO[C@H](C(=O)O)[C@@H]1Cc2cc3cc(OC4CC(OC5CC(O)C(O)C(C)O5)C(O)C(C)O4)c(C)c(O)c3c(O)c2C(=O)[C@H]1OC1CC(OC2CC(OC3CC(C)(O)C(O)C(C)O3)C(O)C(C)O2)C(O)C(C)O1 (stereo not given in full) | 41.3%
38 | C=COC(=O)CCN1CC1 | 92.3%
39 | CN1CC(=O)N(O)C1(C)c1cccnc1 (stereo not given) | 92.2%
40 | O=C1OCCC1Br (stereo not given) | 78.1%
